How the values were obtained:
Test in all cases: DAPPL (digital affinity profiling via proximity ligation, sequencing); 10 mM Tris-HCl pH 7.5, 50 mM NaCl, 1 mM DTT, 4% glycerol, room temperature, 30 min; GST-TFs on glutathione beads, 16-mer random dsDNA library, 0.1% formaldehyde crosslink after washing; high values mean tight binding
Settings in all cases: protein: recombinant; tags: N-terminal GST; dsDNA, one strand shown
FLI1 = target: T1, FLI1 (Homo sapiens, UniProt Q01543 1-452)
T1 sequence: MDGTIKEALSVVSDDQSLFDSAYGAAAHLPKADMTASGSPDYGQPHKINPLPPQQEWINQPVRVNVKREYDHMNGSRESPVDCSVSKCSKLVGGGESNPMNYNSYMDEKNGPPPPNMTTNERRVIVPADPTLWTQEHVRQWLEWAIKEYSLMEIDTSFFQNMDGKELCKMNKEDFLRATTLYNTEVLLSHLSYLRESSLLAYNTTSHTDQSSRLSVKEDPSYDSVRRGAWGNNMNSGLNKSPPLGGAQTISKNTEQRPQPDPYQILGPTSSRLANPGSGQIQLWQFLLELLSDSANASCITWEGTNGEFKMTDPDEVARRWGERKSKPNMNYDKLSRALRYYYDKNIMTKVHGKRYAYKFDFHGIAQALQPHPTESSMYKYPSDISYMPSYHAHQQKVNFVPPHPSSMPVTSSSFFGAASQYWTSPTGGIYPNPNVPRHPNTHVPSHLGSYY
Method in brief: (§1)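 Each value of binding signal is a hexamer's read frequency for a factor divided by the same hexamer's frequency in the tag-only sample. Barcoded, bead-captured GST fusions of human transcription factors made in yeast were pooled with that sample and incubated with 200 nmole of a random double-stranded 16-mer DNA library in Tris/NaCl/DTT/glycerol buffer at room temperature for 30 min. Washing, 0.1% formaldehyde crosslinking, proximity ligation, PCR and Illumina NextSeq500 sequencing followed.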

ELK1 = target: T2, ELK1 (Homo sapiens, UniProt P19419 1-428)
T2 sequence: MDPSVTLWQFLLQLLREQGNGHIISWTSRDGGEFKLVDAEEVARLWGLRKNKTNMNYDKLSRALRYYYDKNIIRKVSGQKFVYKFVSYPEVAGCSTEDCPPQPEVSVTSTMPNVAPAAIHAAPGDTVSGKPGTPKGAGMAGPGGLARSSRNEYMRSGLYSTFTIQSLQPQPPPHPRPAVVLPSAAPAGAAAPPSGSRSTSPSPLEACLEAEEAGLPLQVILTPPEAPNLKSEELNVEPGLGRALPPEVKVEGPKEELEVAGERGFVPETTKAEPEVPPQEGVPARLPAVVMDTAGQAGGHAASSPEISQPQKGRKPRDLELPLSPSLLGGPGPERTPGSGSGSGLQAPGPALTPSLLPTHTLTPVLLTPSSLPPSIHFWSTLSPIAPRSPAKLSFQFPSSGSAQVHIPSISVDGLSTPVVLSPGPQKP
Method in brief: as §1

GABPA = target: T3, GABPA (Homo sapiens, UniProt Q06546 1-454)
T3 sequence: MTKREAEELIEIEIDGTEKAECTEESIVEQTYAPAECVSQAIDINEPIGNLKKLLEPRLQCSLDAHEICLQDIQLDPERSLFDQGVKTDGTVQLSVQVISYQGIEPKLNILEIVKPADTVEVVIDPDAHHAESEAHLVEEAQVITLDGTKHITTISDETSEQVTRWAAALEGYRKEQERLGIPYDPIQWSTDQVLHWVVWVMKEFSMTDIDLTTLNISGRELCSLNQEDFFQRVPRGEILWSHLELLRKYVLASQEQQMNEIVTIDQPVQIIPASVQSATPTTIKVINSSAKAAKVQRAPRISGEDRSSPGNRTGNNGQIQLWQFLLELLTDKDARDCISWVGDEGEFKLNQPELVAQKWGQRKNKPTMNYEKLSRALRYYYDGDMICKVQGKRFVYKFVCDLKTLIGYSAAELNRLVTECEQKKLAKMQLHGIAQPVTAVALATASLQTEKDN
Method in brief: as §1

ERG = target: T4, ERG (Homo sapiens, UniProt P11308 1-479)
T4 sequence: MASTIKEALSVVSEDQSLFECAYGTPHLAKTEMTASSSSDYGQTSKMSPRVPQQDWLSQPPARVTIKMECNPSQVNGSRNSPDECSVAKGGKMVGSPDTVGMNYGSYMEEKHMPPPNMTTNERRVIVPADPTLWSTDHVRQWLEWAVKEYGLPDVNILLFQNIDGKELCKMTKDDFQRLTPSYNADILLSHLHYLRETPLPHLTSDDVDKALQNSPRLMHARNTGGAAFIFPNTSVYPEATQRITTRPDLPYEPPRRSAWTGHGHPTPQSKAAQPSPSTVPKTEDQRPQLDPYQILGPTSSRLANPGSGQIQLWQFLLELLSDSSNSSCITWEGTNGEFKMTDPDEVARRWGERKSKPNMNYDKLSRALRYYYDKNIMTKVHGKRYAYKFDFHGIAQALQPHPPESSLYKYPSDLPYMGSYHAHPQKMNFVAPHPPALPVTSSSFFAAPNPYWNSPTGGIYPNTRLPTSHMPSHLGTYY
Method in brief: as §1

ELF1 = ELF1 (Homo sapiens, UniProt P32519 1-619)
Method in brief: as §1

EHF = target: T5, EHF (Homo sapiens, UniProt Q9NZC4 1-300)
T5 sequence: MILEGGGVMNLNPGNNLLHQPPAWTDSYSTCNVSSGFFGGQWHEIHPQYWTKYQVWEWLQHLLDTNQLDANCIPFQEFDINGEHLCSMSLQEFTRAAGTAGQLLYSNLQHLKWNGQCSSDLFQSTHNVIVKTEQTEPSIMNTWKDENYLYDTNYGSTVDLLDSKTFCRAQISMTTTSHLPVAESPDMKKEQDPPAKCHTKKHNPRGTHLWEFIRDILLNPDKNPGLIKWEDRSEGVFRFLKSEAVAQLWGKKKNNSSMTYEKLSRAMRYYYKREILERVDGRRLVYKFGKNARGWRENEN
Method in brief: as §1

SPI1 = SPI1 (Homo sapiens, UniProt P17947 1-270)
Method in brief: as §1

SPIB = SPIB (Homo sapiens, UniProt Q01892 1-262)
Method in brief: as §1

ELK3 = target: T6, ELK3 (Homo sapiens, UniProt P41970 1-407)
T6 sequence: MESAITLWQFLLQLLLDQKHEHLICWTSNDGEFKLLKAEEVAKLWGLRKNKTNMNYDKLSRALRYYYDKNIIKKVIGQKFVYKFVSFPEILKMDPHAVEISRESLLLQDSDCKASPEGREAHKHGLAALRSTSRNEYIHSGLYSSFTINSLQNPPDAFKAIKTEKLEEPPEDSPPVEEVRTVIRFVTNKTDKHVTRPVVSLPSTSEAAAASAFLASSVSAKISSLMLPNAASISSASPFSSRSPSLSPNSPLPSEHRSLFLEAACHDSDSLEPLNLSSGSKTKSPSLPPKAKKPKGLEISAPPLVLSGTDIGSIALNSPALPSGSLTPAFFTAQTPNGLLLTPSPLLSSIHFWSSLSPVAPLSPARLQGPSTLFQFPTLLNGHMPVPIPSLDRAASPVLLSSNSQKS
Method in brief: as §1

Sequence of SPIB (Q01892 whole entry): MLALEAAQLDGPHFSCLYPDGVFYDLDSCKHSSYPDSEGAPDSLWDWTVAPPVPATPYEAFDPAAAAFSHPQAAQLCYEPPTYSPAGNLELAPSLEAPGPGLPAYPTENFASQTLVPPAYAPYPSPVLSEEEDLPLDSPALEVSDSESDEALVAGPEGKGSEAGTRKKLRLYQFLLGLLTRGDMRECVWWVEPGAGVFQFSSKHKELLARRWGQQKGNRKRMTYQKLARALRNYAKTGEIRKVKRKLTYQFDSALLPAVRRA
Sequence of ELF1 (P32519 whole entry): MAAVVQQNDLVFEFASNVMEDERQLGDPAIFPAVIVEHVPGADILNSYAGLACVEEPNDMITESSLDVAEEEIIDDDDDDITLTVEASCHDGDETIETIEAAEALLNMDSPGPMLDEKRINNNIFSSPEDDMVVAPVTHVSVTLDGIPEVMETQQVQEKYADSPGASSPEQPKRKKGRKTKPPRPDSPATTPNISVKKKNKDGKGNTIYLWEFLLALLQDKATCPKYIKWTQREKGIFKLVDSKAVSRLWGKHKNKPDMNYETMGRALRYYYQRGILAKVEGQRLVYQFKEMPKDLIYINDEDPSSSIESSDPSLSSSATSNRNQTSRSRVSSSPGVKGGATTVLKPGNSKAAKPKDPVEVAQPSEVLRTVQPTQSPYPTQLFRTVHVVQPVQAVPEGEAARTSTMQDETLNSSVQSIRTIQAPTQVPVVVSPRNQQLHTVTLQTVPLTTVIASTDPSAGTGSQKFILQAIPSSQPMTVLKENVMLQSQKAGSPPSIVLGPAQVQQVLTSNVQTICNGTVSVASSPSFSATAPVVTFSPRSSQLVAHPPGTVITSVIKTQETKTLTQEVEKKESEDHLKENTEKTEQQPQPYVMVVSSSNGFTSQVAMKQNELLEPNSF

Row | Sequence | binding signal (FLI1) | binding signal (ELK1) | binding signal (GABPA) | binding signal (ERG) | binding signal (ELF1) | binding signal (EHF) | binding signal (SPI1) | binding signal (SPIB) | binding signal (ELK3)
1 | ATTTAG | 1.13 fold enrichment (6-mer frequency, TF over GST control) | 1.07 fold enrichment (6-mer frequency, TF over GST control) | 1.27 fold enrichment (6-mer frequency, TF over GST control) | 1.02 fold enrichment (6-mer frequency, TF over GST control) | 1.15 fold enrichment (6-mer frequency, TF over GST control) | 1.14 fold enrichment (6-mer frequency, TF over GST control) | 1.11 fold enrichment (6-mer frequency, TF over GST control) | 1.16 fold enrichment (6-mer frequency, TF over GST control) | 1.09 fold enrichment (6-mer frequency, TF over GST control)
2 | TATCGT | 1.18 fold enrichment (6-mer frequency, TF over GST control) | 1.28 fold enrichment (6-mer frequency, TF over GST control) | 1.04 fold enrichment (6-mer frequency, TF over GST control) | 1.14 fold enrichment (6-mer frequency, TF over GST control) | 1.14 fold enrichment (6-mer frequency, TF over GST control) | 1.1 fold enrichment (6-mer frequency, TF over GST control) | 1.07 fold enrichment (6-mer frequency, TF over GST control) | 1.2 fold enrichment (6-mer frequency, TF over GST control) | 1.18 fold enrichment (6-mer frequency, TF over GST control)
3 | CTTATG | 1.52 fold enrichment (6-mer frequency, TF over GST control) | 1.56 fold enrichment (6-mer frequency, TF over GST control) | 1.4 fold enrichment (6-mer frequency, TF over GST control) | 1.45 fold enrichment (6-mer frequency, TF over GST control) | 1.38 fold enrichment (6-mer frequency, TF over GST control) | 1.39 fold enrichment (6-mer frequency, TF over GST control) | 1.45 fold enrichment (6-mer frequency, TF over GST control) | 1.59 fold enrichment (6-mer frequency, TF over GST control) | 1.46 fold enrichment (6-mer frequency, TF over GST control)
4 | AGAATT | 1.21 fold enrichment (6-mer frequency, TF over GST control) | 1.15 fold enrichment (6-mer frequency, TF over GST control) | 1.11 fold enrichment (6-mer frequency, TF over GST control) | 1.17 fold enrichment (6-mer frequency, TF over GST control) | 1.15 fold enrichment (6-mer frequency, TF over GST control) | 1.18 fold enrichment (6-mer frequency, TF over GST control) | 1.22 fold enrichment (6-mer frequency, TF over GST control) | 1.16 fold enrichment (6-mer frequency, TF over GST control) | 1.28 fold enrichment (6-mer frequency, TF over GST control)
5 | TCTTCC | 2.61 fold enrichment (6-mer frequency, TF over GST control) | 2.52 fold enrichment (6-mer frequency, TF over GST control) | 2.39 fold enrichment (6-mer frequency, TF over GST control) | 2.86 fold enrichment (6-mer frequency, TF over GST control) | 2.65 fold enrichment (6-mer frequency, TF over GST control) | 2.76 fold enrichment (6-mer frequency, TF over GST control) | 2.46 fold enrichment (6-mer frequency, TF over GST control) | 2.75 fold enrichment (6-mer frequency, TF over GST control) | 2.79 fold enrichment (6-mer frequency, TF over GST control)
6 | TCTAGC | 1.31 fold enrichment (6-mer frequency, TF over GST control) | 1.34 fold enrichment (6-mer frequency, TF over GST control) | 1.24 fold enrichment (6-mer frequency, TF over GST control) | 1.32 fold enrichment (6-mer frequency, TF over GST control) | 1.35 fold enrichment (6-mer frequency, TF over GST control) | 1.38 fold enrichment (6-mer frequency, TF over GST control) | 1.21 fold enrichment (6-mer frequency, TF over GST control) | 1.19 fold enrichment (6-mer frequency, TF over GST control) | 1.44 fold enrichment (6-mer frequency, TF over GST control)
7 | ACGAAT | 1.12 fold enrichment (6-mer frequency, TF over GST control) | 1.1 fold enrichment (6-mer frequency, TF over GST control) | 1.22 fold enrichment (6-mer frequency, TF over GST control) | 1.07 fold enrichment (6-mer frequency, TF over GST control) | 1.15 fold enrichment (6-mer frequency, TF over GST control) | 1.13 fold enrichment (6-mer frequency, TF over GST control) | 1.13 fold enrichment (6-mer frequency, TF over GST control) | 1.15 fold enrichment (6-mer frequency, TF over GST control) | 1.13 fold enrichment (6-mer frequency, TF over GST control)
8 | AAAACT | 1.23 fold enrichment (6-mer frequency, TF over GST control) | 1.16 fold enrichment (6-mer frequency, TF over GST control) | 1.15 fold enrichment (6-mer frequency, TF over GST control) | 1.17 fold enrichment (6-mer frequency, TF over GST control) | 1.25 fold enrichment (6-mer frequency, TF over GST control) | 1.24 fold enrichment (6-mer frequency, TF over GST control) | 1.17 fold enrichment (6-mer frequency, TF over GST control) | 1.23 fold enrichment (6-mer frequency, TF over GST control) | 1.19 fold enrichment (6-mer frequency, TF over GST control)
